In PubChem BioAssay (NCATS):
Results filed as inconclusive are left out. Values without a mark were called inactive. Activity calls are given as the source filed them. The call rests on the fitted dose curve; in most records, active means well fitted inhibition curve with a large enough effect; inconclusive means small, poorly fitted or top-dose-only effect; inactive means flat fitted curve, though single readings scatter.

What follows are molecules tested on JCK (assay: qHTS profiling for inhibitors of Plasmodium falciparum proliferation (AID 504749; further: nearly all actives have a fitted effect of over 60% in size;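 on activity, negative = inhibition: 0% = DMSO vehicle and full inhibition = artemisinin control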)). Conditions: P. falciparum in erythrocytes, SYBR Green DNA, 72 h; series mostly up to 28.7 µM; activity, negative = inhibition: at the top concentration.
In short: (§1)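 SYBR Green fluorescence of parasite DNA, read after lysis and overnight dark incubation, measured growth over 72 h in erythrocyte culture at 0.3% parasitemia and 2.5% hematocrit. Data normalised to DMSO and 0.29 uM artemisinin, with plate-drift correction.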
Potency means the concentration at half of the fitted maximal effect.

Compound	activity, negative = inhibition	Potency
C#CC(C)(O)CC (stereo not given)	-7.35%	
CCCCNCC(O)c1ccc(O)cc1 (stereo not given)		1.12 µM (active)
O[C@H]1[C@H]2[C@H](O)CCCN2C[C@H]1O	10%	
C=CCN1CCC23c4c5ccc(O)c4O[C@H]2C(=O)CC[C@@]3(O)C1C5 (stereo not given in full)	3.37%	
CC(=O)OO	11.6%	
CCCC(=O)OC(C(Cl)(Cl)Cl)P(=O)(OC)OC (stereo not given)	-0.14%	
[N-]=[N+]=CC(=O)OCC(N)C(=O)O (stereo not given)	10.2%	
CC(C)CCON=O	3.39%	
COCC(C)N(C(=O)CCl)c1c(C)csc1C (stereo not given)	-8.5%	
C[N+]1(C)CCCCC1COC(=O)C(O)(c1ccccc1)c1ccccc1 (stereo not given)	0.522%	
CCC1(c2ccccc2)C(=O)NC(=O)NC1=O	8.92%	
C[N+]1(C)C2CCC1CC(OC(=O)c1c[nH]c3ccccc13)C2 (stereo not given)	-9.06%	
O=S(=O)(O)c1cc(O)ccc1O	5.16% [at 12.8 µM]	
FC(F)OC(F)(F)C(F)Cl (stereo not given)	6.89%	
CNC1(c2ccccc2Cl)CCCCC1=O (stereo not given)		inactive
c1ccc2sc(SNC3CCCCC3)nc2c1	10.6%	

Each molecule was assayed on N140 in the same assay as above. Conditions: P. falciparum in erythrocytes, SYBR Green DNA, 72 h; series mostly up to 28.7 µM; activity, negative = inhibition: at the top concentration.
In short: as §1

Compound	activity, negative = inhibition	Potency
COc1ccc(OC)c(C(O)C(C)N)c1 (stereo not given)	16.5%	
CCON=O	-4.76%	
CCCCCl	5.74%	
COC([CH2][Hg])CNC(=O)c1ccccc1OCC(=O)O (stereo not given)	15.2%	
CC(C)(O)C1C2OC(=O)C1C1(O)CC3OC34C(=O)OC2C14C (stereo not given)	-8.41%	
C[CH2][Hg][S]c1ccccc1C(=O)O		2.24 µM (active)
O=C1C2CC=CCC2C(=O)N1SC(Cl)(Cl)Cl (stereo not given)	4.6%	
N#CN	11.2%	
O=C1CCCCC1CN1CCCCC1 (stereo not given)	10.6%	
CN1C2CCC1CC(OC(c1ccccc1)c1ccc(Cl)cc1)C2 (stereo not given)		11.2 µM (active)
COC1=CC=C2[C@H]3Cc4ccc(OC)c5c4[C@@]2(CCN3C)[C@H]1O5	-3.21% [at 12.8 µM]	
S=C=S	14.3%	
O=[N+]([O-])C(Br)(CO)CO	-2.57%	
COc1ccc2c3c1O[C@H]1C(=O)CC[C@H]4[C@@H](C2)N(C)CC[C@]314	8.89%	
CC(=O)O[C@H]1CC[C@H]2[C@@H]3CCC4=CC(=O)CCC4=C3C=C[C@]12C	-7.88%	
CCCCCCCCOC(=O)c1ccccc1C(=O)OCCCCCCCC	2.23%	
O=C1CCO1	-20.7%	
O=C(CS(=O)C(c1ccccc1)c1ccccc1)NO (stereo not given)	4.52%	
C=CCN1CC[C@]23c4c5ccc(O)c4O[C@H]2[C@@H](O)C=C[C@H]3[C@H]1C5	6.5%	
O=c1[nH]cc(N(CCCl)CCCl)c(=O)[nH]1	5.13%	

Compound	activity, negative = inhibition	Potency
C/C(=C\c1csc(C)n1)[C@@H]1C[C@@H]2O[C@]2(C)CCC[C@H](C)[C@H](O)[C@@H](C)C(=O)C(C)(C)[C@@H](O)CC(=O)O1		0.0045 µM (active)
CCC(N)Cc1c[nH]c2ccccc12 (stereo not given)	4.16%	
C#CC(C)(O)CC (stereo not given)	4.1%	
CCCCNCC(O)c1ccc(O)cc1 (stereo not given)	-4.35%	
O[C@H]1[C@H]2[C@H](O)CCCN2C[C@H]1O	9.4%	
C=CCN1CCC23c4c5ccc(O)c4O[C@H]2C(=O)CC[C@@]3(O)C1C5 (stereo not given in full)	3.26%	
CC(=O)OO	18.8%	
CCCC(=O)OC(C(Cl)(Cl)Cl)P(=O)(OC)OC (stereo not given)	-17.4%	
[N-]=[N+]=CC(=O)OCC(N)C(=O)O (stereo not given)	9.89%	
CC(C)CCON=O	-3.22%	
CC(C)(C)c1cc(O)ccc1O		11.2 µM (active)
COCC(C)N(C(=O)CCl)c1c(C)csc1C (stereo not given)	6.03%	
C[N+]1(C)CCCCC1COC(=O)C(O)(c1ccccc1)c1ccccc1 (stereo not given)	-8.67%	
CCC1(c2ccccc2)C(=O)NC(=O)NC1=O	-1.25%	
C[N+]1(C)C2CCC1CC(OC(=O)c1c[nH]c3ccccc13)C2 (stereo not given)	17.8%	
O=S(=O)(O)c1cc(O)ccc1O	-2.41% [at 12.8 µM]	
FC(F)OC(F)(F)C(F)Cl (stereo not given)	21.3%	
CNC1(c2ccccc2Cl)CCCCC1=O (stereo not given)	-5.04%	
c1ccc2sc(SNC3CCCCC3)nc2c1	11.6%	
